Assay outcomes from PubChem.
KCNQ2 enhance: enhances the rat KCNQ2 potassium channel; O88943; CHO-K1 KCNQ2, FluxOR thallium flux fluorescence; active compounds read high; B-score at 10 µM; 310,000 compounds, 0.54% hits; AID 2239;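 active = fluorescence ratio B-score at least 3 SD of library B-scores, with initial fluorescence B-score within 3 of them, cut at about 5.3 in these data; same plate scores as AID 2156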;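 also: B-score of peak minus minimum over baseline fluorescence ratio after K+ and Tl+ stimulus; positive B-score means potentiation of KCNQ2 with more thallium influx and brighter signal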
Target sequence (O88943 whole entry, looked up): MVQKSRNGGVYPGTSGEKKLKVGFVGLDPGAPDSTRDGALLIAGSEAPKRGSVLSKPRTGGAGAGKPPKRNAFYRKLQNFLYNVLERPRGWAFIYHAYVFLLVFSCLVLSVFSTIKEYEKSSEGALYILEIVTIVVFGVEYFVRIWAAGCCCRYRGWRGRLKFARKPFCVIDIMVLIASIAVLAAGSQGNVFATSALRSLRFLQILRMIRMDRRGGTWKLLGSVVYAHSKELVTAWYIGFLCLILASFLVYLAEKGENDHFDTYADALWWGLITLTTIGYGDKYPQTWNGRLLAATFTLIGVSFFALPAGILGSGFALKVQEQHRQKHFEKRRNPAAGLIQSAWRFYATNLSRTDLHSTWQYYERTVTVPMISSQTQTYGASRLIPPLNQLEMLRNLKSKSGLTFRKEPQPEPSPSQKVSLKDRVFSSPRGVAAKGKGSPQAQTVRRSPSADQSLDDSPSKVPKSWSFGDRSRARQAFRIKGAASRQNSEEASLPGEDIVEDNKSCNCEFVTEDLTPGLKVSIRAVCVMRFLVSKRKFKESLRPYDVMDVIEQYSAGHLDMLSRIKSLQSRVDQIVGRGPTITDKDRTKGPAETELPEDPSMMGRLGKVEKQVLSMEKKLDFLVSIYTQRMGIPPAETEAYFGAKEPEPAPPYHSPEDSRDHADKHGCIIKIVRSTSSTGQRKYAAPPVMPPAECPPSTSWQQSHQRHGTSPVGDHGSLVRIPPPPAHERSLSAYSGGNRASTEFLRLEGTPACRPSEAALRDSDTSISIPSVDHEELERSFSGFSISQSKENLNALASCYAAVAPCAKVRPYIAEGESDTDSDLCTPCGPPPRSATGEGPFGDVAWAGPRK
KCNQ2 block: inhibitors of rat KCNQ2 potassium channel; O88943; CHO-K1 KCNQ2, FluxOR thallium flux, 20 min; active compounds read low; B-score at 10 µM; 310,000 compounds, 1.1% hits;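 active = fluorescence ratio B-score at most minus 3 library SDs, with starting brightness B-score within 2 library SDs, cut at about -5.5 in these data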
KCNQ2 inh conf: confirmation of rat KCNQ2 potassium channel inhibitors | shares compounds with KCNQ2 block | AID 493025 | activity change, negative = inhibition, % at 10 µM | KCNQ2-expressing cells, thallium flux, inhibition; active compounds read low | 1,000 compounds, 57% hits;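 also: 0% = vehicle wells and values are ratio percent relative to vehicle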
KCNQ1 spec: selectivity of KCNQ2 inhibitors against human KCNQ1; shares compounds with KCNQ2 block; KCNQ1-expressing cells, FluxOR thallium flux fluorescence; active compounds read low; activity change, negative = inhibition, % at 10 µM; 1,000 compounds, 15% hits;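 active = activity change at least 3 SD of negative controls below their mean in both duplicate wells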;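 also: CHO cells stably transfected with KCNQ1 and depolarized by potassium stimulus; peak minus minimum fluorescence over baseline after thallium addition; 0% = vehicle negative control and -100% = blank without thallium stimulus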
CHO Tl ctr: KCNQ2 inhibitor counter-screen hit in parental CHO cells | 1,000 compounds, 14% hits | shares compounds with KCNQ2 block | activity change, % at 10 µM | thallium flux counter-screen; active compounds read low | AID 493029;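 also: 0% = vehicle negative controls with stimulus buffer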
KCNQ2 patch conf: confirmation of rat KCNQ2 potassium channel inhibitors; shares compounds with KCNQ2 block; KCNQ2-expressing cells, automated patch clamp current; calls only at 10 µM; 550 compounds, 49% hits; AID 588531
* marks the source's active call; other numbers are inactive results. Hits are enriched below; roughly 1.6% of the tested compounds scored in any of these assays. Unless noted, no rule for the calls is given here.

CCN(CC)c1ccc(/C=C/[N+](=O)[O-])cc1 was read as KCNQ2 enhance -8.76, KCNQ2 block -8.76*, KCNQ2 inh conf -75.0%*, KCNQ1 spec -79.5%*, CHO Tl ctr -76.5%* and KCNQ2 patch conf inactive.
CC12CN3CC(C)(CN(C1)C3c1cccs1)C2O (configuration not stated) was read as KCNQ2 enhance 0.79 and KCNQ2 block inactive.
Screening CCN1C[C@]2(CO)CC[C@H](OC)[C@@]34C5C[C@H]6[C@H](OC)C5[C@](O)(C[C@H]6OC)[C@@H](C(OC)C23)[C@@H]14 (some centres not stated) returned KCNQ2 enhance 0.15 and KCNQ2 block inactive.
`Cc1ccc(C(c2nnnn2Cc2ccccc2)N2CC=C(c3ccc(F)cc3)CC2)cc1` (configuration not stated) gave KCNQ2 enhance -5.72 and KCNQ2 block -5.72*.
`CCN(CC)P(=O)(c1n(CC)cc[n+]1CC)N(CC)CC` gave KCNQ2 block inactive.
COc1ccc(OC)c(NP(=O)(Oc2ccc(Cl)cc2)Oc2ccc(Cl)cc2)c1 was read as KCNQ2 enhance -6.14 and KCNQ2 block -6.14*.
For O=C(c1n[nH]c(=O)c2ccccc12)N1CCC2(CC1)OCCO2 the results were KCNQ2 enhance 0.93 and KCNQ2 block inactive.
Screening CC1CCN(CC#CCOc2ccc(Cl)cc2)CC1 returned KCNQ2 block inactive.
For Oc1ccccc1C1NCc2ccccc2-n2cccc21 (configuration not stated) the results were KCNQ2 block inactive.
For O=C(Nc1cccnc1)c1c(O)c2c(n(Cc3ccccc3)c1=O)CCCC2 the results were KCNQ2 enhance -5.82 and KCNQ2 block -5.82*.
Screening N/C(=N/[N+](=O)[O-])N1CCN(C(=O)Oc2ccc([N+](=O)[O-])cc2)CC1 returned KCNQ2 enhance 0.05 and KCNQ2 block inactive.
Cc1ccc(N2C(=O)NC(=O)C3(Cc4ccccc4N4CCN(c5ccccc5)CC43)C2=O)cc1 (configuration not stated) was read as KCNQ2 enhance -7.1 and KCNQ2 block -7.1*.
`CCCC1(CCC)C(=O)NC(=NCc2ccccc2)NC1=O` gave KCNQ2 enhance -10.3, KCNQ2 block -10.3*, KCNQ2 inh conf -36.5%*, KCNQ1 spec inactive, CHO Tl ctr inactive and KCNQ2 patch conf active.
`O=C1NC(=O)[C@]2(Cc3ccccc3N3CCN(c4ccccc4)CC32)C(=O)N1c1ccccc1` (some centres not stated) gave KCNQ2 enhance -6.06 and KCNQ2 block -6.06*.
O=C1CN(O)C(c2ccccc2)=c2cc(Cl)ccc2=N1 was read as KCNQ2 block inactive.
`Clc1ccc(COC(Cn2ccnc2)c2ccc(Cl)cc2Cl)c(Cl)c1` (configuration not stated) gave KCNQ2 enhance -7.31, KCNQ2 block -7.31*, KCNQ2 inh conf -38.0%*, KCNQ1 spec -42.0%*, CHO Tl ctr -34.5%* and KCNQ2 patch conf inactive.
COc1ccc(OC)c(NP(=O)(Oc2ccccc2)Oc2ccccc2)c1 was read as KCNQ2 enhance 0.02 and KCNQ2 block inactive.
Screening CC(C)n1c(=O)c(C=Nc2cccc([N+](=O)[O-])c2)c(O)n(CCc2ccccc2)c1=O returned KCNQ2 enhance -6.71 and KCNQ2 block -6.71*.
Screening COc1ccc(-c2cc(=O)oc3c(C)c(OC(C)C(=O)N4C[C@H]5C[C@@H](C4)c4cccc(=O)n4C5)ccc23)cc1 (some centres not stated) returned KCNQ2 block inactive.
Clc1ccc(COC(Cn2ccnc2)c2ccc(Cl)cc2Cl)cc1 (configuration not stated) was read as KCNQ2 enhance -8.31 and KCNQ2 block -8.31*.
CCOC(=O)c1c(NC(=O)C(c2ccccc2)c2ccccc2)sc2c1C1CCN2CC1 was read as KCNQ2 enhance -7.24 and KCNQ2 block -7.24*.
`CC(C)n1c(=O)c(C=Nc2ccc(F)cc2)c(O)n(Cc2ccco2)c1=O` gave KCNQ2 block inactive.
Screening Cc1ccc(C(O)P(=O)(Oc2ccccc2)Oc2ccccc2)cc1 (configuration not stated) returned KCNQ2 enhance 1.31 and KCNQ2 block inactive.
COc1ccc(-n2c(/C=C/c3ccc(O)c(OC)c3)nc3ccccc3c2=O)cc1 was read as KCNQ2 block inactive.
Screening COc1cc(CN2CCCC(C(=O)c3sccc3C)C2)cc(OC)c1O (configuration not stated) returned KCNQ2 enhance 0.28 and KCNQ2 block inactive.
COC(=O)c1c2[n+](cc3cc(OC)c(OC)cc13)CCc1cc(OC)c(OC)cc1-2 was read as KCNQ2 block inactive.
`c1ccc(CNCCc2c[nH]c3ccccc23)cc1` gave KCNQ2 block inactive.
COc1cc(CN2CC3CC(C2)c2cccc(=O)n2C3)cc(OC)c1OC (configuration not stated) was read as KCNQ2 enhance 0.5 and KCNQ2 block inactive.
Screening O=C(O)C1CN2CCC1CC2 (configuration not stated) returned KCNQ2 enhance 0.75 and KCNQ2 block inactive.
`CCOC(=O)C1(c2ccccc2)CCN(CC(=O)Nc2cccc3ccccc23)CC1` gave KCNQ2 block inactive.
Screening CN(CC(=O)Nc1ccccc1-c1ccccc1)C1CCCCC1 returned KCNQ2 enhance -6.38 and KCNQ2 block -6.38*.
For O=P(Nc1ccccc1)(Nc1ccccc1)Oc1ccccc1 the results were KCNQ2 block inactive.
`CC1CCC(NC(=O)CNC(=S)N2CC3CC(C2)c2cccc(=O)n2C3)CC1` (configuration not stated) gave KCNQ2 block inactive.
For CCOc1ccc(-c2cc(C)[n+](CCO)c(-c3ccc(OCC)cc3)c2)cc1 the results were KCNQ2 enhance 0.49 and KCNQ2 block inactive.
`Cc1nc2ccccc2c(=O)n1-c1cc([N+](=O)[O-])cc([N+](=O)[O-])c1` gave KCNQ2 enhance 0.08 and KCNQ2 block inactive.
COC(=O)C1=C(c2cccc(OC)c2OC)C[C@@H]2CC[C@H]1N2C(=O)NCc1cccc2ccccc12 was read as KCNQ2 enhance -6.83 and KCNQ2 block -6.83*.
For C=CCn1c(O)c(C(CC)=Nc2ccc(N(C)C)cc2)c(=O)[nH]c1=O the results were KCNQ2 enhance 0.3 and KCNQ2 block inactive.
Cn1c(CN2CCN(C(=O)COc3ccccc3)CC2)nc2cc([N+](=O)[O-])ccc21 was read as KCNQ2 block inactive.
Screening O=[N+]([O-])c1ccc(C2[C@H]3C(c4ccccc4)=NC4(CCCCC4)N23)cc1 (some centres not stated) returned KCNQ2 block inactive.
